From PubChem
Only some compounds are listed: those with a hit (about 2.1% of all), similar ones and a draw of the others.
PrP UTR inh = suppresses PrP 5' UTR mRNA reporter expression; inhibition, % (test concentration not listed); hit rate 0.35% among 340,000; cell-based PrP 5' UTR mRNA reporter, plate reader; in the data active = inhibition above about 52%; also: 0 = median of the neutral control wells
Sa ugtP lethal = compounds lethal to S. aureus RN4220 ugtP deletion mutant; AID 1259309; OD600 growth, 16 h; hit rate 0.54% among 330,000; growth inhibition, % (no concentration beside the values); in the data active = growth inhibition above about 68%;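 also: plate controls were untreated wells for no effect and antibiotic for full effect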
Sa RN4220 lethal = kills Staphylococcus aureus RN4220 | S. aureus RN4220 growth, OD600, 16 h | inhibition, % (concentration not given with the values) | hit rate 0.33% among 330,000 | AID 1259311; in the data active = inhibition above about 85%;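 also: plate controls were untreated cells for no effect and reference antibiotic for full effect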
PrPC TRFRET = cell surface PrPC inhibition, primary TR-FRET screen; P04156; inhibition, % at 13.8 µM; AID 720596; hit rate 0.43% among 370,000; TR-FRET read-out; in the data active = inhibition above about 24%; also: 0% = median of the test wells and 100% = reference compound wells
PfHsp40 rescue = restores yeast growth despite PfHsp40 toxicity; growth rescue, % at 12.5 µM; hit rate 0.68% among 340,000; S. cerevisiae expressing PfHsp40, growth rescue, ATP luminescence; in the data active = growth rescue above about 28%, passing the limit was not always enough;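 also: yeast W303a lacking pdr1 and pdr3 grown in galactose medium; growth measured after three days at 30 °C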
CCHF vOTU inh-1 = CCHFV vOTU protease inhibition; Pep-AMC fluorescence; inhibition, % at 11.5 µM; hit rate 0.55% among 370,000; AID 651958; also: 0% = vehicle wells with enzyme and 100% = no enzyme wells
CCHF vOTU inh-2 = confirmation of CCHF virus vOTU protease inhibitors | shares compounds with CCHF vOTU inh-1 | Recombinant CCHFV vOTU, Pep-AMC fluorescence | inhibition, % at 11.5 µM | hit rate 17% among 1,900
Starred values were filed as active, the others as inactive. Rule as the data show it, unless noted: active = inhibition above about 30%; inactive = the rest.

For Cc1ccc(S(=O)(=O)N2[C@@H](c3ccccc3F)C(C(=O)O)=CC[C@H]2c2ccc(Cl)c(Cl)c2)cc1 the results were PrP UTR inh -17, Sa ugtP lethal 77, Sa RN4220 lethal 5, PrPC TRFRET 2, PfHsp40 rescue 2 and CCHF vOTU inh-1 16.
For C=CCn1c(NC(=O)c2ccccc2Cl)c(C#N)c2nc3ccccc3nc21 the results were PrP UTR inh -5, Sa ugtP lethal 23, Sa RN4220 lethal 40, PrPC TRFRET 1, PfHsp40 rescue -1, CCHF vOTU inh-1 82* and CCHF vOTU inh-2 45*.
For COc1cccc(C=Nn2c(-c3ccco3)nc3ccccc3c2=O)c1OC the results were Sa ugtP lethal -17 and Sa RN4220 lethal 7.
CCC(=O)c1cn(C(CCC(OC)OC)CC(=O)OC(C)(C)C)cc1CC (stereo not drawn) was read as Sa ugtP lethal -2 and Sa RN4220 lethal -1.
Screening O=C(NC1(O)C(=O)c2ccccc2C1=O)c1c(Cl)cccc1Cl returned PrP UTR inh -22, Sa ugtP lethal -3, Sa RN4220 lethal -2, PrPC TRFRET -4, PfHsp40 rescue 1, CCHF vOTU inh-1 62* and CCHF vOTU inh-2 14.
`COc1ccc(-n2nnnc2SCC(=O)c2cccc(OC)c2)cc1` gave PrP UTR inh -12, Sa ugtP lethal -2, Sa RN4220 lethal 14, PrPC TRFRET 7, PfHsp40 rescue -1, CCHF vOTU inh-1 31* and CCHF vOTU inh-2 -13.
For CCCCCCCCN1C(=O)[C@H](CC(=O)NCc2ccccc2)C[C@@]2(C(=O)OC)CCCCC=C12 the results were PrPC TRFRET 12, CCHF vOTU inh-1 40* and CCHF vOTU inh-2 31*.
Screening O=C(Nc1ccc(Cl)cc1)N1CCOC12CCCCC2 returned PrP UTR inh -17, Sa ugtP lethal 0, Sa RN4220 lethal -1, PrPC TRFRET 1, PfHsp40 rescue -1 and CCHF vOTU inh-1 -12.
Cc1ccc(C2CC(=O)N3CN(c4ccc(Br)cc4)CSC3=C2C#N)o1 (stereo not drawn) was read as PrP UTR inh -28, Sa ugtP lethal -3, Sa RN4220 lethal 0, PrPC TRFRET 3, PfHsp40 rescue 1, CCHF vOTU inh-1 30* and CCHF vOTU inh-2 -1.
`COc1cc(NC(C)=O)c2ncccc2c1Br` gave PrPC TRFRET -9 and CCHF vOTU inh-1 5.
`Fc1ccc(NC(=S)Nc2cccc3cnccc23)cc1` gave PrP UTR inh -25, Sa ugtP lethal 3, Sa RN4220 lethal 7, PrPC TRFRET -11, PfHsp40 rescue 0, CCHF vOTU inh-1 50* and CCHF vOTU inh-2 65*.
COC(=O)[C@]12CCCCC=C1N(CCC1=CCCCC1)C(=O)[C@H](CC(=O)NCCC(C)C)C2 was read as PrPC TRFRET 5, CCHF vOTU inh-1 44* and CCHF vOTU inh-2 -6.
Oc1ccccc1C=Nn1c(-c2cccs2)n[nH]c1=S was read as Sa ugtP lethal -12 and Sa RN4220 lethal 11.
O=C(NN=Cc1ccc[nH]1)c1ccc(COc2cccc3cccnc23)cc1 was read as Sa ugtP lethal 0 and Sa RN4220 lethal 8.
Screening CC(C)[C@@]1(NC(=O)C2CC3c4cccc5[nH]cc(c45)CC3N(C)C2)O[C@@]2(O)C3CCCN3C(=O)C(Cc3ccccc3)N2C1=O (stereo partly drawn) returned Sa ugtP lethal -10 and Sa RN4220 lethal 2.
For COc1cc(/C=N/Nc2nncn2N)ccc1OCc1c(C)no[n+]1[O-] the results were PrP UTR inh -3, PrPC TRFRET -3, PfHsp40 rescue 0, CCHF vOTU inh-1 97* and CCHF vOTU inh-2 -8.
For CC(C)CS(=O)(=O)C1=NN2C(=N)/C(=C\c3ccc(OC(=O)c4ccco4)cc3)C(=O)N=C2S1 the results were PrP UTR inh -7, PrPC TRFRET -3, PfHsp40 rescue 1, CCHF vOTU inh-1 37* and CCHF vOTU inh-2 5.
Screening C#CCOCCOCCOCCNc1nc(N2CCN(C(=O)C(CCCCN)n3cc(CCCC)nn3)CC2)nc(N2CCN(C(=O)C(C(C)CC)n3cc(CCCCN)nn3)CC2)n1 (stereo not drawn) returned Sa ugtP lethal 5 and Sa RN4220 lethal 3.
Screening CCCCCn1c(NC(=O)c2ccco2)c(S(=O)(=O)c2ccc(C)cc2)c2nc3ccccc3nc21 returned PrP UTR inh -7, Sa ugtP lethal 4, Sa RN4220 lethal 0, PrPC TRFRET -1, PfHsp40 rescue -1, CCHF vOTU inh-1 71* and CCHF vOTU inh-2 -63.
`Cc1ccc(S(=O)(=O)N2[C@@H](c3ccc(Br)cc3)C(C(=O)O)=CC[C@H]2c2ccc(Cl)cc2)cc1` gave PrP UTR inh -2, Sa ugtP lethal 16, Sa RN4220 lethal 19, PrPC TRFRET 5, PfHsp40 rescue 20, CCHF vOTU inh-1 39* and CCHF vOTU inh-2 15.
`Cc1ccc(NC2=C(N3CCOCC3)C(=O)c3ccccc3C2=O)cc1` gave PrP UTR inh 12, Sa ugtP lethal 16, Sa RN4220 lethal 13, PrPC TRFRET -15, PfHsp40 rescue 0, CCHF vOTU inh-1 108* and CCHF vOTU inh-2 101*.
`COCCNC(=O)c1cccc(S(=O)(=O)N2CC3(C)CC2CC(C)(C)C3)c1` (stereo not drawn) gave PrP UTR inh -11, Sa ugtP lethal 1, Sa RN4220 lethal 4, PrPC TRFRET 1, CCHF vOTU inh-1 33* and CCHF vOTU inh-2 -13.
O=[N+]([O-])c1cccc(S(=O)(=O)NN=Cc2ccc3c(c2)OCO3)c1 was read as Sa ugtP lethal 0 and Sa RN4220 lethal 11.
`CCOC(=O)c1sc(=S)n(-c2ccccc2Cl)c1C` gave PrP UTR inh 0, Sa ugtP lethal 13, Sa RN4220 lethal 0, PrPC TRFRET -3, PfHsp40 rescue 2 and CCHF vOTU inh-1 3.
Cc1ccsc1C=NNC(=O)Cn1cnc2ccccc21 was read as Sa ugtP lethal -9 and Sa RN4220 lethal 14.
For Cc1nnc(N/N=C/c2cccc(OCc3ccc(Cl)c(Cl)c3)c2)n1N the results were PrP UTR inh -11, PrPC TRFRET 5, PfHsp40 rescue 38*, CCHF vOTU inh-1 103* and CCHF vOTU inh-2 -10.
Screening Cc1ccccc1-c1nc(CS(=O)(=O)CC(=O)NCCc2ccccc2)c(C)o1 returned PrP UTR inh -18, Sa ugtP lethal 1, Sa RN4220 lethal -2, PrPC TRFRET -2, PfHsp40 rescue 0, CCHF vOTU inh-1 39* and CCHF vOTU inh-2 -5.
